Screening results (PubChem BioAssay)
Compounds with a hit are over-represented: about 10% of the library has one in this group of screens.
Sfp PPTase inh: Sfp phosphopantetheinyl transferase inhibition | AID 1490 | Biochemical Sfp PPTase activity, qHTS | Q9F4F7 | Potency, µM, for inactives: largest response in the series, negative = inhibition, usual class: inhibitors | 310,000 tested, 3.5% active;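 also: the enzyme is Sfp with the accession as filed and its product quenches rhodamine fluorescence; potency is read from the fitted curve at half-maximal effect; 0% = enzyme reaction without inhibitor and -100% = no enzyme wells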
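After 15 min at room temperature with compound, 15 nM Sfp received 5 uM rhodamine-CoA plus 12.5 uM BHQ-2-ybbR (50 mM Hepes pH 7.6, 10 mM MgCl2). Rate came from the fluorescence difference over 30 min, ex 525/em 598 nm.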
MmCpn inh: inhibitors of Methanococcus maripaludis chaperonin TRiC (MmCpn); Potency, µM (series often up to 76.9 µM), inactives show top-dose activity, negative = inhibition, hits mostly inhibitors; purified Mm-Cpn ATPase, ADP Transcreener TR-FRET; 330,000 tested, 0.031% active; AID 504842; also: potency is read from the fitted curve at half-maximal effect; nearly all actives have a fitted effect of over 80% in size
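Eu-cryptate anti-ADP/ADP-d2 competition gives a ratio inversely related to ADP. Enzyme at 25 nM was pre-exposed to compound for 10 min, then given 10 uM ATP for 30 min, 37°C throughout.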
CCT chaperon mod: cytosolic chaperonin activity modulation; activity change, % (concentration not given with the values), hits read low; 360,000 tested, 0.3% active; purified chaperonin ATPase assay, HTRF ADP detection, 30 min; AID 651819; in the data active = activity change below about -30%
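Enzyme 40 or 20 nM (batch-dependent) in Tris pH 7.4/KCl/MgCl2/DTT; cpd 76 uM single point; ATP 10 uM; 30 min 37 °C; Transcreener ADP HTRF detection, 30 min RT; ratio 665/615.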
G9a inh: inhibitors of human histone lysine methyltransferase G9a | Potency, µM (titrated, usually from 102 µM), without a hit: at the highest dose activity, negative = inhibition, actives largely listed as inhibitors | 350,000 tested, 8.8% active | Q96KQ7 | AID 504332 | G9a H3K9 monomethylation, AlphaScreen, 2 h; also: potency is read from the fitted curve at half-maximal effect; nearly all actives have a fitted effect of over 75% in size
Target sequence (Q96KQ7 913-1193 limits assumed): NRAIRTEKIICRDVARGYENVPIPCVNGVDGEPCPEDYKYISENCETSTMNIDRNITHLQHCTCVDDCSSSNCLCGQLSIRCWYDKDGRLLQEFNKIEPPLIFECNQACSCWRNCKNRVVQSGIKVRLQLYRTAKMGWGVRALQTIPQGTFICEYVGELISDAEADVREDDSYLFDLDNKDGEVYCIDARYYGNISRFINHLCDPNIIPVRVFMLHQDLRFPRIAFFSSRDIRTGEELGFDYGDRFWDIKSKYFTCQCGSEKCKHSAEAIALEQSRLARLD
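G9a (20 nM) preincubated 15 min RT with compounds, then 500 nM biotinylated H3K9 peptide and 20 uM SAM added; 2 h RT reaction. Monomethyl-H3K9 product detected by AlphaScreen with anti-H3K9me1 antibody, streptavidin donor and anti-rabbit IgG acceptor beads.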
VDR inhibitor: inhibitors of human vitamin D receptor | P11473 | VDR-SRC2-3 peptide fluorescence polarization, 2 h | Potency, µM, inactives show max response, negative = inhibition, usual class: inhibitors | 400,000 tested, 0.93% active | AID 504847; also: potency is read from the fitted curve at half-maximal effect
Target sequence (P11473 whole entry, looked up): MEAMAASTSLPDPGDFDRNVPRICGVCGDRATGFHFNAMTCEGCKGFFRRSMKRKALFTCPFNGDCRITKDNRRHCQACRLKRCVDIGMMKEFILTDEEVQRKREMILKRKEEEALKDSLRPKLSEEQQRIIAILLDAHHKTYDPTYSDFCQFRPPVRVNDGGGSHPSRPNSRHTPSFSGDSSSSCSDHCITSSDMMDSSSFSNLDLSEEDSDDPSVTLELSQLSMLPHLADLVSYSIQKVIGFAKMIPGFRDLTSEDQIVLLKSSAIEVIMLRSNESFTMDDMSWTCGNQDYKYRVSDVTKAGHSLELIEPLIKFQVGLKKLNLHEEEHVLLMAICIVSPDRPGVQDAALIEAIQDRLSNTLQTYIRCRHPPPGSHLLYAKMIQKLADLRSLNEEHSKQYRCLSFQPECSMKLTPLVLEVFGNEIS
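Signal is fluorescence polarization, reporting how far test compounds block the interaction of VDR with the SRC2-3 coregulator peptide after a 2 h room-temperature incubation.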
PLK1 PBD inh: PLK1 (human) polo-box domain binding inhibition | P53350 | Plk1 PBD binding of FITC phosphopeptide, fluorescence polarization | Potency, µM, for the others: max response, negative = inhibition, most hits filed as inhibitors | 360,000 tested, 2.8% active; also: potency is read from the fitted curve at half-maximal effect; series mostly up to about 57 µM; nearly all actives have a fitted effect of over 65% in size
Active calls of the source: *; ? = inconclusive; nt = not tested or not shown; [ ] = another dose, or the depositor's remark. Unless noted, calls follow the shape of the dose curve; as a rule, active = well fitted curve in the direction sought with a large enough effect; inconclusive = small, poorly fitted or top-dose-only effect, or another doubt; inactive = no such curve, though single readings can be large; an effect the other way counts as inactive or inconclusive. Unless noted, % is scaled to controls: 0 for no effect and ±100 for the full control effect.

SMILES | Sfp PPTase inh | MmCpn inh | CCT chaperon mod | G9a inh | VDR inhibitor | PLK1 PBD inh
COC(=O)C(C)Sc1n[nH]c(=S)s1 (configuration not stated) | 50µM* | 0% | -2 | 6.3µM* | -7% | ?
N#Cc1ccc(C(=O)Nc2ccccc2-c2nc3ccccc3s2)c(F)c1 | nt | nt | nt | 1%[59 µM] | 15% | nt
C[C@@H]1[C@H]2CC[C@@H]3[C@@H]4CC=C5C[C@@H](N(C)C)CC[C@]5(C)[C@@H]4CC[C@@]32CN1C | 23% | nt | nt | 24%[21.5 µM] | 11% | nt
COc1ccc(NC(=O)C2CCN(S(=O)(=O)c3ccc4c(c3)CCCC(=O)N4)CC2)c(OC)c1 | nt | nt | nt | -29%[59 µM] | 6% | nt
CC(C)CC(NC(=O)OC(C)(C)C)C(=O)NCc1ccccc1 (configuration not stated) | 6% | 0% | 3 | 18% | 16% | -22%
CCOc1ccc(NC(=O)c2ccc3c(c2)CCN3S(=O)(=O)CC)cc1 | nt | nt | nt | ? | -6% | nt
Cc1ccc(-n2ncc(C(=O)N3CCc4ccccc4C3)c2NC(=O)c2ccco2)cc1C | -62% | 3% | -1 | 25µM* | 1% | -7%
Cc1ccc(C(=O)Nc2cccc(-c3nc4cccnc4s3)c2C)cc1 | nt | nt | nt | -20%[59 µM] | -4% | nt
Cc1nc(-c2ccc(S(=O)(=O)N3CCN(c4cccc(C)c4C)CC3)cc2)co1 | -2% | -2% | -2 | nt | ? | 24µM*
CSc1ccc(C2c3c(oc4ccc(F)cc4c3=O)C(=O)N2c2ccc(C)cn2)cc1 (configuration not stated) | nt | nt | nt | -1%[59 µM] | 3% | nt
Cc1cc(C)cc(NC(=O)C(NCCN2CCOCC2)c2ccccc2)c1 (configuration not stated) | ? | -5% | -3 | 2.8µM* | ? | 24µM*
COc1ccc(-n2nnnc2S(=O)(=O)Cc2ccc(C(=O)O)cc2)cc1 | -5% | 2% | -1 | -39%[12.7 µM] | ? | 30µM*
N#CCCN(Cc1cccnc1)S(=O)(=O)c1ccc(S(=O)(=O)N2CCCCCC2)cc1 | 11% | -1% | 1 | -11%[59 µM] | 3% | -3%
O=C(OCn1ncc(Cl)c(Cl)c1=O)c1ccc(C(F)(F)F)cc1 | 0% | -3% | -1 | 20%[12.7 µM] | 20µM* | -21%
COc1ccc(NC(=O)c2cc3c(s2)-c2c(C)cccc2OC3)cc1Cl | nt | nt | nt | ? | 6% | nt
CN(C)c1ncc2nc(CCc3ccccc3)c(=O)n(CCc3ccccc3)c2n1 | -4% | nt | nt | 10%[0.501 µM] | -24% | nt
Cc1ccc(C(=O)OCn2ncc(Cl)c(Cl)c2=O)cc1 | ? | ? | 0 | 8% | ? | ?
Cc1c(CCC(=O)O)c(=O)n2c([nH]c3ccccc32)c1C#N | 15% | -7% | -2 | 2.2µM* | 8% | -11%
CCc1ccc(-c2nc(CS(=O)CC(=O)NCCc3ccccc3)c(C)o2)cc1 (configuration not stated) | -15% | -1% | -1 | 79µM* | -9% | ?
COCCn1c(C)cc(C2=NNC(=Nc3ccc(OC)cc3)SC2)c1C | 50µM* | 0% | 1 | 7%[12.7 µM] | -15% | ?
Cc1cc(C)c2c(CC(=O)Nc3cc(C(F)(F)F)ccc3Cl)coc2c1 | nt | nt | nt | 6%[59 µM] | 7% | nt
CCS(=O)(=O)c1nc(NC(C)=O)n[nH]1 | -10% | 0% | -4 | 5.6µM* | -21% | -14%
O=C(c1csnn1)N1CCC2(CC1)CCN(c1ccncc1)CC2 | -1% | nt | nt | 5%[12.7 µM] | 7% | nt
O=[N+]([O-])c1ccc(-c2cnc(SCc3ccccc3Cl)[nH]2)cc1 | 10% | 0% | 0 | 35µM* | 4% | 4%
O=C(O)COc1ccc(/C=C/c2nc(-c3ccccc3O)n[nH]2)cc1 | 4% | 1% | -1 | 13µM* | -7% | -7%
SMILES | Sfp PPTase inh | MmCpn inh | CCT chaperon mod | G9a inh | VDR inhibitor | PLK1 PBD inh
COc1cccc(CN2CC(C(=O)NCc3cccc(N4CCCC4)c3)CCC2=O)c1 (configuration not stated) | 12% | -3% | -2 | 79µM* | 0% | 2%
Cc1noc(C)c1-c1nccc(NC2CC2)n1 | -15% | nt | nt | 4%[0.501 µM] | 50µM* | nt
CCOc1ccc(-n2ccnc2SCC(=O)Nc2ccc(OC)cc2OC)cc1 | nt | nt | nt | ? | 1% | nt
COc1ccc(Cl)cc1NC(=S)N(Cc1ccccc1C)CC1CCC(C(=O)O)CC1 (configuration not stated) | 56µM* | 3% | 1 | 28µM* | 6% | 30µM*
O=P(c1ccccc1)(c1ccccc1)c1cc(S(=O)(=O)O)ccc1O | -12% | -1% | -2 | 35µM* | 6% | ?
CCOc1ccc(N=C(NN)c2ccc3ccccc3n2)cc1 | 14µM* | 2% | -1 | 13µM* | 5% | ?
COc1ccccc1NC(=O)c1cc2c(=O)oc3ccc(C)cc3c2s1 | nt | nt | nt | 0.71µM* | -5% | nt
Cc1cccc(Cc2c(C)nc3nc(SCC(=O)NCc4ccco4)nn3c2C)c1 | 45µM* | 2% | -3 | ? | -5% | -5%
COC(=O)CNC(=O)C(=O)OC | -3% | nt | nt | 30%[59 µM] | 0% | nt
Cn1c(=O)c2c(nc(SCc3cccnc3)n2Cc2ccccc2)n(C)c1=O | 79µM* | -6% | -1 | ? | -3% | -20%
Cc1cccc(C)c1N=C1NN=C(c2ccccc2F)CS1 | -10% | 0% | -2 | ? | -7% | 1%
Cc1cc(C)c(NC(=O)Cn2c(=O)n(Cc3ccc(C(=O)NCc4ccco4)cc3)c(=O)c3sccc32)c(C)c1 | nt | nt | nt | -9%[59 µM] | 16% | nt
COCOc1ccc(Br)cc1C(=O)/C=C\c1ccc2c(c1)OCO2 | 13% | nt | nt | nt | nt | nt
CCCC(c1nnnn1Cc1cccs1)N1CCN(c2ccc(OC)cc2)CC1 (configuration not stated) | -2% | -1% | 0 | 18µM* | 8% | -3%
CS(=O)(=O)N1N=C(c2ccco2)CC1c1ccccc1Cl (configuration not stated) | 5% | 2% | 0 | -39% | 8% | -6%
CC(C)CCC(O)(CCC(C)C)C(=O)NNc1ccccc1 | 11% | -1% | -2 | 50µM* | 5% | -2%
CCOC(=O)N1CCN(S(=O)(=O)c2ccc(C(=O)N(CCCN(C)C)c3nc4cc(OC)ccc4s3)cc2)CC1 | nt | -1% | -1 | 56µM* | -16% | -5%
Nc1c(-c2nc(-c3cccs3)no2)nnn1-c1cccc(F)c1 | nt | nt | nt | 7%[59 µM] | 2% | nt
COc1ccc(OC)c(C(=O)CSc2nnc(C3CC3)n2C2CC2)c1 | nt | nt | 2 | nt | nt | -7%
COc1cccc(CN(C(=O)c2oc3ccccc3c2C)C2CCS(=O)(=O)C2)c1 (configuration not stated) | nt | nt | nt | -10%[59 µM] | 12% | nt
O=C(CC1C(=O)OCCN1Cc1ccccc1)Nc1cccc(C(F)(F)F)c1 (configuration not stated) | nt | nt | nt | -60%[59 µM] | 3% | nt
O=C(c1ccc2c(c1)N(Cc1ccccc1)C(=O)c1ccccc1S2(=O)=O)N1CCN(c2ccccc2)CC1 | nt | nt | nt | -39%[59 µM] | -7% | nt
